NS1 function inh = qHTS Assay for Inhibitors of Influenza NS1 Protein Function; Potency, µM (highest dose often 46.1 µM); 0.4% of 270,000 active; also: actives are rising curves; nearly all actives have a fitted effect of over 50% in size
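Compounds were scored for reversing the slow growth caused by influenza A NS1 in S. cerevisiae, measured by optical density at 600 nm. Assay medium contained 2% galactose at pH 6.0; NS1-free yeast of the same strain were the positive control.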
Pf growth 96h = Primary qHTS for delayed death inhibitors of the malarial parasite plastid, 96 hour incubation. P. falciparum luciferase reporter growth, 96 h. Potency, µM (highest dose often 28.7 µM), hits mostly inhibitors. 6.9% of 320,000 active. AID 504834, 2011; active = well fitted inhibition curve with a large enough effect; inconclusive = small, poorly fitted or top-dose-only effect, or another doubt; inactive = no such curve, though single readings can be large or run the other way
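Delayed-death screen, second-generation endpoint: infected erythrocytes, 2% hematocrit, 0.05% parasitemia final; 96 hours at 37 C, 5% CO2; luciferase detection reagent; luminescence decrease equals reduced growth.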
Pf growth 48h = Primary qHTS for delayed death inhibitors of the malarial parasite plastid, 48 hour incubation; 5.9% of 310,000 active; P. falciparum luciferase growth in erythrocytes, 48 h; Potency, µM (titrated, usually from 28.7 µM), usual class: inhibitors; active = well fitted inhibition curve with a large enough effect; inconclusive = small, poorly fitted or top-dose-only effect, or another doubt; inactive = no such curve, though single readings can be large or run the other way
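Growth was read as firefly luciferase luminescence after a 48 h, 37 C, 5% CO2 exposure of compounds to reporter-bearing P. falciparum cultures (0.1% parasitemia, 2% hematocrit final) in Albumax-supplemented RPMI 1640.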
SARS PLpro yeast = qHTS of Yeast-based Assay for SARS-CoV PLP; S. cerevisiae expressing SARS-CoV PLpro, growth rescue; Potency, µM (series often up to 32.9 µM), actives largely listed as activators; 0.19% of 330,000 active; also: nearly all actives have a fitted effect of over 55% in size
CHX counter = Cycloheximide Counterscreen for Small Molecule Inhibitors of Shiga Toxin; cell reporter, cycloheximide protein synthesis inhibition counterscreen; max response, %; 12% of 300,000 active; in the data active = max response mostly above about 13%, no sharp cut-off; inactive = mostly below about 14%; also: read at 38.3 µM for the half of the compounds with a filed dose
Shiga toxin inh = A qHTS for Small Molecule Inhibitors of Shiga Toxin; Vero cells, Shiga toxin protein synthesis inhibition reporter; inhibition, % at 38.7 µM; 9.2% of 290,000 active; in the data active = inhibition mostly above about 28%, no sharp cut-off; inactive = mostly below about 43%
Hits are given with their value; – = inactive; ? = inconclusive; · = no result given; + = active, no number. The list is not random: actives were taken first. Their share in the collection is about 21%. Unless noted, calls follow the shape of the full dose curve.

SMILES	NS1 function inh	Pf growth 96h	Pf growth 48h	SARS PLpro yeast	CHX counter	Shiga toxin inh
O=C1NC(c2ccccn2)Nc2sc3c(c21)CCC3 (stereo not drawn)	–	–	–	–	31	99
CC(=O)CCc1c[nH]c2c(C(=O)O)cccc12	?	12µM	–	–	–	–
Cc1ccc(-c2cc(C(F)F)nc(NCc3cccs3)n2)cc1	–	2.6µM	–	–	–	–
CC(CC(=O)N1CCN(c2cccc(Cl)c2)CC1)S(=O)(=O)c1ccc2c(c1)NC(=O)CO2 (stereo not drawn)	–	?	?	–	–	–
COc1ccc2c(c1)OC[C@H]1[C@H]2N2C(=O)c3cc(Br)ccc3NC(=O)[C@@]2(C)[C@H]1c1ccccc1	·	5.2µM	1.7µM	–	·	·
CN1CCN(C(=O)NCC23CC4CC(CC(C4)C2)C3)CC1	–	–	–	–	–	–
Cc1cccc(C(=O)O/N=C(\c2ccccc2)c2cccnc2)c1	–	–	–	–	–	–
Nc1c(-c2ccccc2)cnc2cc(-c3ccccc3)nn12	·	?	–	–	23.9	35.7
COc1ccc(N(CC(=O)NC2CC3CCC2C3)S(=O)(=O)c2ccc(C)c([N+](=O)[O-])c2)cc1 (stereo not drawn)	–	–	?	–	–	–
Cn1c(N)c(C(=O)COC(=O)CCCc2c[nH]c3ccccc23)c(=O)n(C)c1=O	–	?	·	–	–	–
COc1cccc(C(=O)O/N=C(\N)c2ccccn2)c1	–	–	–	–	–	–
O=C(CN1CCCCC1)N1c2ccccc2CCc2ccccc21	–	?	·	–	–	–
CCCNC(=O)CCn1cc(-c2ccc(OC)cc2)nc1-c1ccncc1	–	–	–	–	–	–
Cc1ccc(CNC(=O)CCn2cc(-c3ccc(F)cc3)nc2-c2ccncc2)cc1	·	?	8.28µM	–	·	·
O=C(c1ccc(Br)o1)N1CCc2ccccc21	–	–	–	–	44	87
NC1=NC[C@H](Cc2ccc(O)cc2)N1CCc1cccc(F)c1	–	2.3µM	13µM	–	–	–
Cc1ccc(NC(=O)c2cc(S(=O)(=O)N3CCc4ccccc43)cn2C)cc1	–	?	?	–	–	–
CCN1CCN(c2ncnc3c2sc2nc(N4CCOCC4)c4c(c23)CCC4)CC1	–	–	–	–	–	–
Cc1cccc(C(=O)O/N=C(\N)CS(=O)(=O)c2ccccc2)c1	–	–	–	–	16	–
O=C(NC1CC1)c1ccc2c(c1)C1C3CCC(C3)C1C(c1ccccc1)N2 (stereo not drawn)	–	7.4µM	9.3µM	–	–	–
O=C(O)c1cc2cc(Oc3ccccc3)ccc2[nH]1	–	–	–	–	–	–
O=C1C(=Cc2ccc(Br)o2)C(=O)c2ccccc21	–	–	–	–	30	–
CC(C)(C)C1CCc2c(sc3c2C(=O)NC(c2ccco2)N3)C1 (stereo not drawn)	–	·	–	–	34	74
C=C(C)COc1ccc2c(C)c(C)c(=O)oc2c1OCC(=C)C	–	–	12µM	–	–	–
COc1ccc2c(c1)C(=O)N1[C@H]3c4cc(OC)ccc4OC[C@@H]3[C@H](c3ccccc3)[C@]1(C)C(=O)N2	·	?	13µM	–	·	·
SMILES	NS1 function inh	Pf growth 96h	Pf growth 48h	SARS PLpro yeast	CHX counter	Shiga toxin inh
CCOc1ccc2ccccc2c1CNCCc1ccc(S(N)(=O)=O)cc1	–	?	12µM	–	–	–
COc1ccccc1N1C(=O)CC(N2CCN(c3ccc(Cl)cc3)CC2)C1=O (stereo not drawn)	–	–	–	–	–	·
Cc1ccc(/C=C/S(=O)(=O)NCc2ccc(F)cc2)cc1	·	?	10µM	–	–	–
CCC(C)(C)NCC(=O)Nc1ccc(OC(F)(F)F)cc1	–	–	·	–	15	–
CC(C)(C)c1cc(/C=C2\NC(=O)NC2=O)cc(C(C)(C)C)c1O	–	–	?	–	25	–
COc1ccc(CN2CCC(C(=O)Nc3ccc(Oc4cccnc4)cc3)CC2)c(C)c1C	–	–	7.4µM	–	–	–
CCC(CC)C(=O)Nc1cc(Cl)ccc1C	·	–	–	–	–	–
O=C(/C=C/c1ccc(Cl)cc1)NCc1ccco1	–	?	–	–	25	94
CC(C)CCNC(=O)Cn1c(=O)oc2cc(S(=O)(=O)N3CCc4ccccc43)ccc21	–	12µM	·	–	–	–
CC(=O)N(/N=C/c1cccc(C)c1)c1nc(-c2ccc(Br)cc2)cs1	–	12µM	?	–	–	–
Cc1ccc(C2NC(=O)c3c(sc4c3CCN(C)C4)N2)o1 (stereo not drawn)	–	3.7µM	·	–	–	–
CCC(CC)COC(=O)C1=C(C)NC(=O)NC1c1cccc([N+](=O)[O-])c1 (stereo not drawn)	?	?	?	–	–	–
CCc1ccc(CN2CCC(n3nccc3NC(=O)c3ccccc3)CC2)o1	–	–	–	–	–	–
CCOc1ccc(CSC2=NCCN2)cc1[N+](=O)[O-]	–	?	?	–	–	–
Cc1cc(C)cc(C(=O)Oc2cc(C)[nH]c(=O)c2[N+](=O)[O-])c1	–	–	–	–	–	–
COc1cccc(CC2(CO)CCCN(Cc3ccc(C)s3)C2)c1 (stereo not drawn)	–	?	?	–	–	–
COc1cccc(N2C(=NC(=O)CCC3CCCC3)SC3CS(=O)(=O)CC32)c1 (stereo not drawn)	–	–	–	–	–	–
Cc1cc(C(=O)OCC(=O)Nc2c(Cl)cccc2C(F)(F)F)c(C)o1	·	–	–	–	·	·
O=C(OCc1ccccc1)c1ccccc1	·	–	–	·	·	·
Cc1c(CN2CCCC(C(=O)Nc3cccc(-n4cccn4)c3)C2)cnn1C (stereo not drawn)	–	13µM	–	–	–	–
CC#CC#Cc1cccc(=O)o1	–	10µM	12µM	–	25	61
Cc1ccc(CC(=O)NCc2cccnc2)cc1	·	–	–	–	–	–
Cc1cc(C)nc(N2CCC(CNC(=O)CCc3ccccc3)CC2)n1	–	10µM	?	–	–	–
CCOc1ccc(-c2nc(CSc3nnc(N)s3)cs2)cc1	?	·	–	?	30.8	117.2
COc1cc(N(C)C)cc(CN(C)CCc2ccc([N+](=O)[O-])cc2)c1O	·	·	·	·	–	–
SMILES	NS1 function inh	Pf growth 96h	Pf growth 48h	SARS PLpro yeast	CHX counter	Shiga toxin inh
Nc1c(-c2ccc(Cl)cc2)cnc2ncnn12	–	?	?	–	–	–
COc1ccc(CN2CCC(C(=O)Nc3ccc(Oc4cccnc4)cc3)CC2)cc1	–	–	12µM	–	–	–
Cc1ccc(NC(=O)CNCc2cccs2)cc1Br	–	–	–	–	26	52
NC1=NC[C@H](Cc2ccccc2)N1CCc1cc(C(F)(F)F)cc(C(F)(F)F)c1	–	?	3.3µM	–	–	–
CC(=O)c1ccc(N2CCN(C(=O)c3ccco3)CC2)c(F)c1	–	·	–	–	48	59
COc1cccc(CC2(CO)CCCN(Cc3[nH]c4ccc(C)cc4c3C)C2)c1 (stereo not drawn)	–	5.9µM	9.3µM	–	–	–
Cn1nnnc1Sc1ncnc2scc(-c3ccc(-c4ccccc4)cc3)c12	·	·	·	–	·	·

From PubChem BioAssay
